{"source": "PubChem BioAssay (NCI)", "note": "This is part of a sample that, as a whole, favours compounds with a hit. Of some 83,000 tested, about 20% had one in any assay.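 Activity criterion: percent growth below 10, measured after cells in 96-well plates were exposed to a single compound concentration for 48 hours.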 Unmarked numbers belong to inactive results. Activity calls are given as the source filed them."}
{"system": "HL-60(TB) leukemia", "assay": "NCI-60 one-dose screen, 48 h (100 = growth as untreated, 0 = no growth, -100 = all killed)", "conditions": "10 µM unless noted"}
{"smiles": "O=C(O)Cc1ccc(Cl)cc1", "growth": "22.4%"}
{"smiles": "O=C(Nc1ccc(-n2cc(-c3ccncc3)c(-c3ccc(Cl)c(O)c3)n2)cc1)Nc1cc(C(F)(F)F)cc(C(F)(F)F)c1", "growth": "2.94% (active)"}
{"smiles": "O=Cc1ccc(Cl)c(Cl)c1", "growth": "106%"}
{"smiles": "O=C1CC(N2C(=O)/C(=C/C(Cl)=C\\c3ccc([N+](=O)[O-])cc3)SC2=S)C(=O)N1c1ccc(O)cc1", "note": "(stereo unspecified)", "growth": "-18.7% (active)"}
{"smiles": "NC(=S)NN=C1CCCC1", "growth": "95.1%"}
{"smiles": "Cc1nc(Nc2cccnc2)sc1C(=O)/C=C/c1ccc(Cl)cc1", "growth": "-4.8% (active)"}
{"smiles": "CCCCCCCCCCCCCC1=NC(C)(C)CN1C(C)C", "growth": "-66.7% (active)"}
{"smiles": "COc1cc(/C=N/Nc2ccc(Br)cc2)cc(OC)c1OC", "growth": "33%"}
{"smiles": "C=C1c2nc3ccccc3n2C=C(c2ccc(Cl)cc2)N1Cc1ccc(OC)cc1", "growth": "53%"}
{"smiles": "O=Cc1cc2ccccc2nc1Oc1ccc(C(F)(F)F)cc1", "growth": "92%"}
{"smiles": "CCCCCCCCCCCC(=O)NCCC[N+](C)(C)CC(=O)[O-]", "growth": "101%"}
{"smiles": "CC1(COc2ccc3c(c2)ncn3-c2ccc3cccc(N4CCC(N)CC4)c3n2)COC1", "growth": "-46.9% (active)"}
{"smiles": "C=C1CC2(OC1=O)C(=O)Nc1ccccc12", "note": "(stereo unspecified)", "growth": "31.6%"}
{"smiles": "CCCC(OC(C)=O)c1ccc2c(c1)OCO2", "note": "(stereo unspecified)", "growth": "98.7%"}
{"smiles": "C[C@@H](CO)[C@@H]1CC[C@]2(C(=O)N3CCN(C)CC3)CC[C@]3(C)[C@H](CC[C@@H]4[C@@]5(C)CC[C@H](O)C(C)(C)[C@@H]5CC[C@]43C)[C@@H]12", "growth": "-46.9% (active)"}
{"smiles": "Cn1c(=O)c2c(ncn2CC(=O)Nc2ccc(S(N)(=O)=O)cc2)n(C)c1=O", "growth": "94.2%"}
